The source of these data is PubChem BioAssay (NCI).

About 83,000 compounds went through this panel and 20% of them were active in at least one assay; those are over-represented in the sample as a whole.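 Note: values are percent growth. 100 is the growth of untreated cells, values between 100 and 0 indicate rising inhibition; between -100 and 0 indicates cell death.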 Unmarked numbers belong to inactive results. Activity calls are given as the source filed them. The calls were made as follows: active = growth percent below 10; inactive = the rest.

The test system of the assay is HL-60(TB) leukemia. Briefly: NCI-60 one-dose screen, 48 h (100 = growth as untreated, 0 = no growth, -100 = all killed). Conditions: 10 µM unless noted.
Turning to `CS(=O)(=O)Nc1cccc(-c2ccc3ncnc(Nc4cncc(Cl)c4)c3c2)c1`, the growth is 35.5%. For the molecule `CCCNCCC(C)=O`, the growth is 108%. For `C=C(C)[C@@H]1CC[C@]2(C(=O)NC(C)=O)CC[C@]3(C)[C@H](CC[C@@H]4[C@@]5(C)CCCNC(C)(C)[C@@H]5CC[C@]43C)[C@@H]12`, the growth is -51.2% (active). With `COc1ccc(NC(=S)NNc2ccc(-c3ccc(OC)c(OC)c3)nn2)cc1` the figure was 98.9%; with `CC(C)(C)n1cc(-c2ccnc(NCCNS(=O)(=O)c3ccc(Cl)cc3)c2)c(-c2cccc(O)c2)n1`, 39.4%. With `C=C1C(=O)O[C@H]2[C@H]1CC/C(CNC(=O)c1cc3cc(OC)ccc3[nH]1)=C\CC[C@@]1(C)O[C@@H]21` the figure was -21.3% (active); with `CCN(CC)c1ccc2cc(C(Nc3ccc(Cl)cc3)c3nnnn3C(C)(C)C)c(=O)oc2c1` (stereo not given), 96%. With `c1ccc(Sc2ncccn2)nc1` the figure was 100%; with `Cc1ccc(C(=O)c2ccc(CC(=O)NN3C(=O)c4ccccc4C3=O)n2C)cc1`, 100%.

For `CC(=O)OCC(=O)C1CCC=CC1OC(C)=O` (stereo not given), the growth is 99.3%. With `COc1ccc(-c2nc(SC(C)C)nc(NNC(N)=O)c2C#N)cc1` the figure was 80.3%; with `CCOc1cc2c(cc1OCC)C(c1cc(C)c(O)c(C)c1)NCC2` (stereo not given), 81.7%. Take `COc1cc(C(=O)/C=C/c2c(C)n([O-])c3ccc(C)cc3[n+]2=O)cc(OC)c1OC`: the growth is -42.6% (active). With `N#Cc1c(N)sc(=S)c2c1CCCC2` the figure was 97.6%; with `Oc1ccc2ccccc2c1CN1CCOCC1`, 105%.
